From PubChem
A selection: hits, their analogues and other compounds. The true share with any hit is near 5.5%.
BCR signal inh: qHTS Assay to Find Inhibitors of Chronic Active B-Cell Receptor Signaling | ABC-DLBCL IkBa-CBG/CBR reporter, luminescence ratio, 4 h | Potency, µM (top dose mostly 46.1 µM), hits mostly inhibitors | 340,000 compounds, 0.05% hits | AID 493014, 2011; active = well fitted inhibition curve with a large enough effect in the signal ratio, with a control signal flat, not every such curve was filed as active; inconclusive = small, poorly fitted or top-dose-only effect, or effect the other way, or a change in a side signal; the % refers to the signal ratio
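Cell line TMD8 (human ABC DLBCL), stably expressing tet-inducible CBG68-IkBa fusion and CBR; IMDM/0.5% FBS; cpd up to 46 uM; dox induction, 4 h, 37C/5% CO2; dual luminescence; green/red ratio; MG132 control.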
uPA surface inh: qHTS for Inhibitors of Cell Surface uPA Generation; cell surface uPA generation assay, qHTS; Potency, µM (top dose mostly 38.3 µM), hits mostly inhibitors; 330,000 compounds, 0.31% hits; AID 540303, 2011; active = well fitted inhibition curve with a large enough effect; inconclusive = small, poorly fitted or top-dose-only effect; inactive = no such curve, though single readings can be large or run the other way; tested in mouse RAW 264.7 cells; note: nearly all actives have a fitted effect of over 55% in size
Gal4-VP16 FLuc: VP16 counterscreen qHTS for inhibitors of ROR gamma transcriptional activity | Drosophila S2 Gal4-VP16 UAS-luciferase, luminescence, 20 h | Potency, µM (highest dose often 53.6 µM), most hits filed as inhibitors | 310,000 compounds, 3.5% hits;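 note: Gal4-VP16 expression switched on by copper sulfate through the metallothionein promoter; nearly all actives have a fitted effect of over 50% in size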
Integrin act MD: qHTS for Activators of Integrin-Mediated Alleviation for Muscular Dystrophy. alpha7betagal myoblasts, beta-gal FDG fluorescence, 48 h. Potency, µM (doses to about 38.3 µM), usual class: activators. 350,000 compounds, 0.064% hits; note: nearly all actives have a fitted effect of over 60% in size
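Alpha7betagal+/- myoblasts (passage 13) were plated 16-24 hr, then exposed to compounds (1:260 dilution of DMSO stock) for 48 hours at 37C. After MPER lysis, β-galactosidase reporter activity was read as FDG fluorescence (ex 480/em 540) after 30 minutes.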
RORgamma inh: qHTS for inhibitors of ROR gamma transcriptional activity | Nuclear receptor ROR-gamma (Mus musculus), P51450 | Drosophila S2 Gal4-RORgamma UAS-luciferase reporter, 20 h | Potency, µM (titrated, usually from 53.6 µM), usual class: inhibitors | 310,000 compounds, 5.4% hits; note: nearly all actives have a fitted effect of over 60% in size
Target sequence (P51450 whole entry, looked up, the tested form may be a part): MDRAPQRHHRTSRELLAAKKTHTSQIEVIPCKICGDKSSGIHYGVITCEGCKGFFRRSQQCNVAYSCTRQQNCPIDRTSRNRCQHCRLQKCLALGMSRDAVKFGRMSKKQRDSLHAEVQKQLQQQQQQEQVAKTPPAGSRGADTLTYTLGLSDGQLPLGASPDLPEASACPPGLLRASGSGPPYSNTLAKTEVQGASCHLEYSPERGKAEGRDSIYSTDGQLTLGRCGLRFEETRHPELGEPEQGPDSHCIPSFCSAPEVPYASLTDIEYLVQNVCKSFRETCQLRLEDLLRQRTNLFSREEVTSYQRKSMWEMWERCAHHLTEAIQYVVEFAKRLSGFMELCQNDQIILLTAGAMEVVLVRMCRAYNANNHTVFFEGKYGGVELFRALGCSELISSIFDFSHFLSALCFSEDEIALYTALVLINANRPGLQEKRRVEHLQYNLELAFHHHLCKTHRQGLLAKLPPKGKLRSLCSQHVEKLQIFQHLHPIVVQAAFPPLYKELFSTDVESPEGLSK
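Luciferase reporter read in Schneider cells carrying Gal4-RORγ (mouse) and UAS-Photinus luciferase; cells given compound 1 h before 700 uM copper sulfate induction, then incubated 20 h at ambient temperature.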
Mito fusion yeast: qHTS Assay for Small Molecule Inhibitors of Mitochondrial Division or Activators of Mitochondrial Fusion; 320,000 compounds, 0.23% hits; AID 485298, 2010; Potency, µM (highest dose often 46.1 µM), hits mostly activators; S. cerevisiae fusion-defective mutant growth rescue, CellTiterGlo 48 h; note: nearly all actives have a fitted effect of over 45% in size
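Growth-rescue viability read-out: after 48 h at the non-permissive 37C in glycerol/ethanol YPEG, yeast mitochondrial fusion mutants are measured by CellTiterGlo luminescence; compounds (23 nl pinned per well) restoring growth score as division inhibitors or fusion activators.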
Numbers stand for hits; n = inactive; u = inconclusive; x = no result given; ! = not active in a repeat; [ ] = remark or other dose. Unless noted, calls come from the whole dose curve; as a rule, active = well fitted curve in the direction sought with a large enough effect; inconclusive = small, poorly fitted or top-dose-only effect, or another doubt; inactive = no such curve, though single readings can be large; an effect the other way counts as inactive or inconclusive.

SMILES | BCR signal inh | uPA surface inh | Gal4-VP16 FLuc | Integrin act MD | RORgamma inh | Mito fusion yeast
OCCN(CCO)c1ccc2ccccc2c1 | u | n | n | n | n | n
CCC(C)C(NC(=O)C(Cc1ccc(O)cc1)NC(=O)C(N)C(C)C)C(=O)NC(Cc1cnc[nH]1)C(=O)N1CCCC1C(=O)NC(Cc1ccccc1)C(=O)O (centres undefined) | x | x | n | x | n | x
COc1ccc(CNC(=S)N/N=C(\C)c2ccc(OC)cc2)cc1 | u | n | 5.01µM | n | 6.31µM | n
Cc1cc([N+](=O)[O-])cc2c1NC(=O)C2(O)N1CCOCC1 (centres undefined) | u | n | u | n | 11.2µM | n
COc1ccc(/C=N/n2cnc3c([nH]c4ccccc43)c2=O)cc1COc1ccccn1 | u | x | n | x | n | n
CC(c1ccc(F)cc1)n1c(-c2ccc3ccccc3n2)n[nH]c1=S (centres undefined) | n | n | 3.5µM | n | 0.89µM | n
OCCN(CCO)c1ccc(C(c2ccccc2Cl)c2ccc(N(CCO)CCO)cc2Cl)c(Cl)c1 | u | n | u | n | 14µM | n
C=CCC[C@H](Cc1ccc(F)cc1)C(=O)OC[C@@H](Cc1c[nH]c2ccccc12)NC(=O)[C@@H](CC=C)CC(=O)N[C@H](CO)Cc1ccccc1 | u | n | x | n | x | x
CC(C)NC(=O)CS(=O)(=O)c1ccccc1 | n | n | n | n | n | n
O=C(N/N=C/C=C/c1ccco1)/C(=C/c1ccccc1)NC(=O)c1ccccc1 | n | n | u | n | 12.6µM | n
COc1ccc(OCC(=O)Nn2c(-c3ccc(OC)cc3)nc3ccccc3c2=O)cc1 | n | n | 10µM | n | u | n
CCOC(=O)c1ccc(-c2ccc(CO)o2)cc1 | u | n | u | n | 11µM | n
S=c1[nH]nc(Nc2cccc(Cl)c2)s1 | u | n | n | n | n | n
c1ccc(-c2nn3c(Cn4cnc5ccccc54)nnc3s2)cc1 | n | x | n[0.365 µM] | n | 0.071µM | n
c1ccc(CCNc2ccccc2)cc1 | u | x | n | x | n | n
Cc1cccc(N=C2NN=C(c3ccc4c(c3)OCCO4)CS2)c1 | u | x | u | n | 7.9µM | n
O=C(Cc1ccc(Cl)cc1)NC(=S)Nc1ccccc1N1CCOCC1 | u | n | 5µM | n | 5µM | n
Cc1ccc(-c2nc(N)sc2-c2ccccc2)cc1C | n | n | 10µM | n | 7.9µM | n
CC(C)C[C@H](NC(=O)[C@H](CO)NC(=O)CNC(=O)[C@H](CCCCN)NC(=O)[C@H](CCCN=C(N)N)NC(=O)[C@H](C)NC(=O)[C@H](Cc1ccccc1)NC(=O)[C@@H](N)CCCN=C(N)N)C(=O)N[C@@H](CCCN=C(N)N)C(=O)N[C@@H](CCC(N)=O)C(=O)N[C@@H](CCCCN)C(=O)N[C@@H](CC(N)=O)C(=O)N[C@H](C(=O)O)C(C)C | x | x | n | x | n | x
COc1cccc(OC)c1C1=Nn2c(nnc2-c2ccccc2C)SC1 | x | x | n | x | n | x
COc1ccc(C(=O)/C=C/C(=O)N(CC(=O)NC2CCCCC2)Cc2ccc(F)cc2)c(O)c1 | u | n | 7.08µM | n | n | n
O=c1c(CCc2ccccc2)nc2cnc(Oc3ccccc3)nc2n1C1CC1 | x | x | n | x | n | x
CCC(=O)Nc1cccc(-c2ccc(N3CCC(C)CC3)nn2)c1 | u | u | 3.98µM | n | 2.51µM | n
O=C(NC1=NCCS1)c1cc(-c2cccc(Br)c2)nc2ccccc12 | n | n | u | n | 7.08µM | n
CCOC(=O)C1=C(C)N(CCCC(=O)O)C(=O)NC1c1ccc(Cl)cc1Cl (centres undefined) | n | n | n | n | n | n
SMILES | BCR signal inh | uPA surface inh | Gal4-VP16 FLuc | Integrin act MD | RORgamma inh | Mito fusion yeast
CCOC(=O)C1=C(C)N(C)C(=S)NC1c1cccc(Cl)c1Cl (centres undefined) | n | n | u | n | 3.98µM | n
O=C(CNC(=O)c1cccs1)c1ccc(Br)cc1 | u | n | n | n | n | n
Fc1ccc(-c2nc3cnccn3c2NC2CCCC2)cc1 | n | n | n | n | n | n
COc1ccc(-c2nc3ccc(N4CCN(C)CC4)cc3c(=O)[nH]2)cc1 | n | n | n | n | n | n
COc1ccc(NC(=O)CC2C(=O)N(c3ccc(Cl)cc3)C(=S)N2NC(=O)c2cccc(F)c2)cc1 (centres undefined) | n | n | 18µM | n | 10µM | n
CC(=O)Nc1ccc(OCC(O)Cn2c(C)nc3ccccc32)cc1 (centres undefined) | n | n | 7.9µM | n | u | n
Nc1ccccc1NC(=O)NC(=O)c1ccccc1 | u | n | n | n | n[1.91 µM] | n
COc1cc2nc(CN(C)Cc3ccc(OC)c(OC)c3OC)[nH]c(=O)c2cc1OC | n | n | n | n | n | n
COc1ccc(/C=N/NC(=S)Nc2ccccc2)cc1 | u | x | u | n | n | n
CC(=O)Nc1ccc(Oc2ccc([N+](=O)[O-])cc2Cl)cc1 | n | n | n | n | n | n
O=C(Nc1cccc(NC(=O)c2cc([N+](=O)[O-])ccc2Cl)n1)c1cc([N+](=O)[O-])ccc1Cl | x | 8.91µM | x | n | x | x
N/C(=N\OC(=O)c1cccc(Cn2cc(C(F)(F)F)ccc2=O)c1)c1ccc(Cl)cc1 | n | n | u | n | n | n
CCc1cccc2cc(C(O)CNC(C)(C)C)oc12 (centres undefined) | x | x | n | x | n | x
COc1cccc(NC(=O)c2ccc(-c3nc(COc4ccccc4)c(C)o3)cc2)c1 | n | x | x | x | x | x
